Source: PubChem BioAssay AID1159580 (chemical genetic matrix, 2015)
Values joined by “and” are separate entries in the source; they are usually repeats but may differ in a detail not shown here. Identical values can stand only once. Hit rate of the full screen: of about 5,500 compounds, about 2,000 (36%) were called active. Another 18% or so got no clear call; they are omitted. No stated cut-off is given here; in the data, active means normalized growth mostly below about 0.91 (no sharp cut-off); inconclusive means no clear call, values can overlap the other calls; inactive means mostly above about 0.92. The list shows a part of the results.

Test: chemical genetic growth profiling, strain panel (AID 1159580);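 further: tested at 20 µM; growth read once vehicle control cultures reached saturation at 30 °C; 1 = growth at the plate median or of vehicle wells; lower values mean less growth of the strain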
Conditions: S. cerevisiae deletion strains, growth OD

Measured: normalized growth

COc1cc2c(cc1OC)C1Cc3ccc(OC)c(OC)c3CN1CC2 (stereo unspecified)
inactive: locus YAL021C, strain ccr4, active compounds read low 0.983 | locus YAL026C, strain drs2, active compounds read low 0.972 | locus YAL030W, strain snc1, active compounds read low 0.983 | locus YBL061C, strain skt5, active compounds read low 0.976 | locus YBR009C, strain hhf1, active compounds read low 0.972 | locus YBR021W, strain FUR4, active compounds read low 0.981 | locus YBR023C, strain chs3, active compounds read low 0.968 | locus YBR171W, strain sec66, active compounds read low 0.965 | locus YBR229C, strain ROT2, active compounds read low 0.985 | locus YBR231C, strain swc5, active compounds read low 0.983 | locus YBR279W, strain paf1, active compounds read low 0.983 | locus YCL011C, strain gbp2, active compounds read low 0.985 | locus YCL016C, strain dcc1, active compounds read low 0.999 | locus YCL029C, strain bik1, active compounds read low 0.998 | locus YCL061C, strain MRC1, active compounds read low 0.983 | locus YCL069W, strain vba3, active compounds read low 0.955 | locus YCR088W, strain abp1, active compounds read low 0.979 | locus YDL005C, strain med2, active compounds read low 0.974 | locus YDL035C, strain GPR1, active compounds read low 1 | locus YDL040C, strain nat1, active compounds read low 0.987 | locus YDL074C, strain BRE1, active compounds read low 0.989 | locus YDL101C, strain DUN1, active compounds read low 1 | locus YDL134C, strain PPH21, active compounds read low 1.03 | locus YDL185W, strain tfp1, active compounds read low 0.984 | locus YDL192W, strain arf1, active compounds read low 0.991 | locus YDR001C, strain nth1, active compounds read low 0.984 | locus YDR069C, strain doa4, active compounds read low 0.972 | locus YDR101C, strain arx1, active compounds read low 0.988 | locus YDR137W, strain rgp1, active compounds read low 0.967 | locus YDR159W, strain sac3, active compounds read low 0.972 | locus YDR162C, strain NBP2, active compounds read low 1.06 | locus YDR195W, strain ref2 0.955 | locus YDR297W, strain sur2, active compounds read low 0.975 | locus YDR318W, strain mcm21, active compounds read low 1 | locus YDR334W, strain swr1, active compounds read low 0.965 | locus YDR335W, strain msn5, active compounds read low 0.97 | locus YDR388W, active compounds read low 0.985 | locus YDR392W, strain spt3, active compounds read low 0.982 | locus YDR502C, strain sam2, active compounds read low 1 | locus YEL003W, strain gim4, active compounds read low 0.978 | locus YEL037C, strain rad23, active compounds read low 0.982 | locus YEL061C, strain CIN8 (second series), active compounds read low 0.95 | locus YEL061C, strain CIN8, active compounds read low 1.02 | locus YER015W, strain faa2, active compounds read low 0.984 | locus YER016W, strain bim1, active compounds read low 0.97 | locus YER110C, active compounds read low 0.982 | locus YER111C, strain swi4, active compounds read low 0.973 | locus YER155C, strain BEM2 (second series), active compounds read low 0.972 | locus YER155C, strain BEM2, active compounds read low 0.988 | locus YER167W, strain BCK2, active compounds read low 0.998 | locus YFR010W, strain ubp6, active compounds read low 0.96 | locus YGL078C, strain dbp3, active compounds read low 0.985 | locus YGL086W, strain mad1, active compounds read low 0.955 | locus YGL167C, strain pmr1, active compounds read low 0.978 | locus YGL173C, strain kem1, active compounds read low 0.987 | locus YGL227W, strain vid30, active compounds read low 0.979 | locus YGL240W, strain doc1, active compounds read low 0.973 | locus YGL248W, strain PDE1, active compounds read low 1.03 | locus YGL253W, strain hxk2, active compounds read low 0.97 | locus YGR135W, strain pre9, active compounds read low 1.01 | locus YGR252W, strain gcn5, active compounds read low 1.01 | locus YHR013C, strain ard1, active compounds read low 0.977 | locus YHR027C, strain rpn1, active compounds read low 1 | locus YHR030C, strain SLT2, active compounds read low 0.996 and 0.965 | locus YHR079C, strain IRE1 (second series), active compounds read low 0.995 | locus YHR079C, strain IRE1, active compounds read low 0.979 | locus YHR094C, strain hxt1, active compounds read low 0.978 | locus YHR129C, strain ARP1, active compounds read low 1 | locus YHR142W, strain chs7, active compounds read low 0.976 | locus YHR200W, strain rpn10, active compounds read low 0.992 | locus YIL066C, strain RNR3, active compounds read low 1.02 | locus YIL073C, strain SPO22, active compounds read low 1.05 | locus YIL125W, strain kgd1, active compounds read low 1 | locus YIR030C, strain dcg1, active compounds read low 0.987 | locus YJL092W, strain hpr5, active compounds read low 0.952 | locus YJL095W, strain BCK1 (second series), active compounds read low 0.975 | locus YJL095W, strain BCK1, active compounds read low 1.04 and 0.988 | locus YJL115W, strain asf1, active compounds read low 0.967 | locus YJL129C, strain trk1, active compounds read low 0.956 | locus YJL134W, strain LCB3, active compounds read low 0.983 | locus YJL154C, strain vps35, active compounds read low 0.981 | locus YJL164C, strain tpk1, active compounds read low 0.99 | locus YJL166W, strain qcr8, active compounds read low 0.99 | locus YJL168C, strain set2, active compounds read low 0.989 | locus YJL187C, strain SWE1 (second series), active compounds read low 1.01 | locus YJR043C, strain POL32, active compounds read low 1.01
